aSyn 5UTR inh: 5' untranslated region of α-synuclein, MLPCN primary screen. inhibition, % (tested at 7.5 µM). 0.82% of 300,000 active. alpha-synuclein 5'UTR reporter, inhibitor activity; in the data active = inhibition above about 60%; inconclusive = no clear call, values can overlap the other calls;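 note: H4 neuroglioblastoma cells stably carrying SNCA 5'UTR luciferase fusion; 0% = DMSO wells and 100% = positive control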
CSC inhib: blocks cancer stem cells; 1.1% of 300,000 active; inhibition, % at 7.5 µM; AID 2717; cancer stem cell-like cells viability, luminescence; in the data active = inhibition above about 75%; inconclusive = no clear call, values can overlap the other calls; tested in HMLE shEcad cells
KLF5 inh: suppresses KLF5 promoter-driven expression; DLD-1 KLF5 promoter-luciferase reporter, luminescence; inhibition, % at 5 µM; 0.23% of 290,000 active; AID 1700;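 active = inhibition above a per-plate limit of that plate's mean compound inhibition plus 3 SD, cut at about 60% in these data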;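 note: 0% = DMSO wells and 100% = LY294002 at 200 µM; higher means less KLF5 promoter-driven luciferase light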
SKKanGAS inh: SKKanGAS growth inhibition | 1.3% of 300,000 active | inhibition, % at 7.5 µM | AID 1662 | S. pyogenes SKKanGAS, kanamycin growth, BacTiter-Glo, 6 h;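 active = mean replicate score, as percent of positive control median, at least 50; inconclusive = mean below 50 but one replicate at or above 50; inactive = mean and every replicate below 50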;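 note: strain carries kanamycin resistance gene driven by streptokinase promoter and grows in 40 µg/ml kanamycin; loss of luminescence reflects streptokinase promoter inhibition or plain growth inhibition; 0% = median of DMSO wells and 100% = positive control at its reference dose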
IEC-6 tox: IEC-6 cytotoxicity, counter-screen for KLF5 inhibitors; luminescence viability; inhibition, % at 5 µM; 0.78% of 290,000 active; AID 1825; in the data active = inhibition above about 22%;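 note: 0% = plate median of test compound wells and 100% = cytotoxic reference compound wells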
Numbers without * were called inactive; u = inconclusive; x = no result shown. Shown are actives, neighbours in structure and some others; about 3% of the full set was active somewhere.

SMILES | aSyn 5UTR inh | CSC inhib | KLF5 inh | SKKanGAS inh | IEC-6 tox
COc1cccc(/C=N/NC(=O)c2nnn(-c3nonc3N)c2C(C)C)c1OCc1ccc(F)cc1 | 11 | -9 | -1 | 60* | -5
CCCCc1ccc(/C(C)=N/Nc2cc(N3CCOCC3)nc(C)n2)cc1 | -6 | 80* | -7 | 20 | 4
O=C(Cn1nnc(-c2ccccc2)n1)OCc1ccccc1 | 11 | -7 | -16 | -3 | -3
O=C(Nc1nnc(C2=COCCO2)o1)c1ccc(Br)cc1 | 3 | 23 | -44 | 101* | -8
CCc1n[nH]c(=S)n1/N=C/c1c(C)nn(-c2ccccc2)c1Cl | 106* | x | -5 | 21 | -3
CN1CCN(C(c2ccc(Br)cc2)c2cc(Cl)c3cccnc3c2O)CC1 (stereo not given) | 67* | 111* | 30 | 69* | 8
Cc1cc(C)c(NC(=O)COC(=O)c2cccc3c2C(=O)c2ccccc2C3=O)c(C)c1 | 41 | 29 | -4 | 40 | 6
CCN1CCc2nc3sc(C(=O)N4CCc5ccccc5C4)c(N)c3cc2C1 | 3 | x | -12 | 8 | -4
Cc1ccc(C)c(-c2nnc(NC(=O)c3ccco3)o2)c1 | 0 | -2 | x | -9 | x
CC(C)(C)NC(=O)NC(=O)COC(=O)c1cccc(NS(=O)(=O)c2ccc(F)c(F)c2)c1 | -8 | 7 | -7 | 7 | 11
O=C(CCN1C(=O)/C(=C/c2ccccc2Cl)SC1=S)NNC(=O)c1cccnc1 | -21 | -2 | 6 | 7 | -2
Cc1ccc(C)c(OCc2cc(C(=O)NC(c3ccccn3)C(F)(F)F)no2)c1 (stereo not given) | 8 | 20 | -28 | 38 | -1
CC1(C)S[C@@H]2[C@H](NC(=O)[C@H](N)c3ccccc3)C(=O)N2[C@H]1C(=O)OC1OC(=O)c2ccccc21 (stereo not given in full) | x | 0 | x | x | x
O=C(N/N=C/c1ccc([N+](=O)[O-])o1)c1cc(-c2ccncc2)nc2ccccc12 | -67 | 43 | -1 | 8 | -5
NC(N)=NC(N)=Nc1ccc(SC(F)(F)F)cc1 | 0 | -6 | 12 | 1 | 35*
Cc1cc(S(=O)(=O)NCc2ccccc2)ccc1OCC(=O)NCc1ccncc1 | 9 | 9 | -32 | 3 | -2
CCOC(=O)C1=NN(C(C)=O)C2C(=O)N(CC)C(=O)C12 (stereo not given) | -8 | -7 | -2 | -1 | 0
CC(C)Cc1csc(NC(=O)C(C)C)c1C(=O)O | 8 | 8 | -71 | 15 | 7
Cc1cc(S(=O)(=O)NCC(c2ccc3c(c2)OCO3)N2CCOCC2)ccc1F (stereo not given) | -6 | 15 | x | -7 | x
COc1cccc2c1C(=O)c1c(O)c3c(c(O)c1C2=O)C[C@@](O)(C(C)=O)C[C@@H]3O[C@H]1C[C@H](N)[C@H](O)[C@H](C)O1 | x | x | 43 | x | 91*
CCOC(=O)c1cnc(-n2nc(C)cc2C)nc1N(C)C | -42 | -6 | -42 | 30 | 9
NC(=O)c1cc([N+](=O)[O-])c(Cl)cc1NCc1ccccn1 | x | 1 | x | x | x
CSC1=NC(C(Cl)(Cl)Cl)N=C(c2ccc(C)cc2)N1 (stereo not given) | 118* | 57 | 53 | 14 | 58*
Cc1ccc(-c2nnc(NC(=O)c3ccco3)o2)c(C)c1 | -12 | 15 | x | 84* | x
Oc1ccc(F)c2cccnc12 | -21 | 8 | 10 | -17 | 2
SMILES | aSyn 5UTR inh | CSC inhib | KLF5 inh | SKKanGAS inh | IEC-6 tox
Cc1cccc(NC(=O)Nc2ccc(Oc3c(F)c(F)c(F)c(F)c3F)cc2)c1 | 6 | 18 | 17 | -9 | -5
O=C(Nc1ccc(N2CCOCC2)cc1)c1cnsn1 | 106* | x | 16 | 1 | -2
C/C(CC(=O)Nc1ccc(Cl)c(C(F)(F)F)c1)=N\NC(=O)c1cc2ccccc2cc1O | -14 | 76* | 20 | 95* | 3
O=C(N/N=C/c1cccs1)c1n[nH]c2c1CCC2 | 68* | 59 | -71 | 7 | 7
NC(=O)c1sc(-c2ccsc2)cc1NS(=O)(=O)c1ccc(C(F)(F)F)cc1 | -24 | 79* | 8 | 11 | 3
COCCn1c(SCC(=O)Nc2cc(C)on2)nnc1C(C)C | 15 | -2 | 1 | 9 | -2
CCOC(=O)Cc1csc(N/N=C/c2cccc([N+](=O)[O-])c2)n1 | 6 | -9 | -11 | 3 | 8
O=C(Nc1ccc(Oc2c(F)c(F)c(F)c(F)c2F)cc1)OC1CCN2Cc3ccccc3N=C12 (stereo not given) | 104* | 104* | -11 | 0 | 0
O=C(/C=C/c1cccs1)N1CCC2(CC1)Oc1ccc(Cl)cc1C(=O)C21CC(c2ccccc2)=NO1 (stereo not given) | 19 | 7 | x | 38 | x
COC(=O)c1cn(NC(=O)c2ccc([N+](=O)[O-])cc2Cl)c(=O)c2ccccc12 | 24 | 14 | 11 | 3 | 1
CN(C(=O)c1ccccc1C(=O)OCC(=O)Nc1ccccc1)c1ccccc1 | x | 16 | x | x | x
O=C(CCn1cnc(-c2ccccc2)c1-c1ccccc1)N/N=C/c1ccc(O)cc1 | -14 | -8 | -7 | 13 | 2
Cc1cc(Nc2cccc(Cl)c2)nc(NCc2ccccc2)n1 | 20 | 108* | -1 | 17 | 13
CCOC(=O)/C=C1\SCC(=O)N1CC(=O)Nc1cccc(F)c1 | 9 | 11 | -14 | -4 | 4
Cc1onc(-c2ccccc2)c1C(=O)NNC(=S)NC(=O)/C=C/c1ccccc1 | 20 | 7 | -8 | 51* | 0
C/C(=N/Nc1ccccc1[N+](=O)[O-])c1ccc(C)c([N+](=O)[O-])c1 | -166 | x | -46 | -8 | 5
Cc1nn(-c2ccccc2)c(C)c1/C=N/n1c(-c2ccc(C(C)(C)C)cc2)n[nH]c1=S | 5 | 80* | -11 | 87* | -4
Oc1ccc(CN2CCC(Cc3ccccc3)CC2)c2cccnc12 | 105* | x | 15 | -18 | -12
Brc1ccccc1OCCNCc1ccccc1 | -56 | 10 | -5 | 12 | -1
COC(=O)N/N=C/c1cc(N=Nc2ccccc2)ccc1O | -38 | 24 | -39 | 26 | 0
Cc1c(C)c2ccc(OCC(=O)Nc3nccs3)cc2oc1=O | 66* | 4 | -12 | -7 | 1
Cc1cc(=O)oc2cc(OCCCC[n+]3ccccc3)ccc12 | -11 | 12 | -51 | -6 | -6
Cc1nn(-c2ccccc2)c2sc(C(=O)NC3CCCCC3)cc12 | -2 | 45 | 10 | 11 | 1
CSc1ncccc1C(=O)OCC(=O)c1cccc(Br)c1 | -9 | 0 | -14 | 4 | 1
Cc1ccc(/C=C2/Sc3ccc(C(=O)N4CCN(C)CC4)cc3NC2=O)cc1 | -30 | 64 | -8 | 54* | 8
CCN1CCCC1CNC(=O)c1ccc2c(c1)NC(=O)/C(=C\c1ccc(C)cc1)S2 (stereo not given) | 74* | 34 | 5 | 9 | -4
CCC(=O)Nc1cc2nn(-c3ccc(OC)cc3)nc2cc1C | 35 | x | -196 | 0 | -2

Screens from PubChem BioAssay.
